Among the data in PubChem BioAssay (EPA / NIEHS) are AC50 and outcome values, retold here.

Test [1] in a line: ATG_GLI_CIS: Attagene CIS-FACTORIAL HepG2 Assay for human Zinc Finger Protein GLI1 (AID 2282945). Particulars: HepG2, Attagene cis-factorial reporter mRNA, GLI element; actives raise or lower the signal. Put shortly: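 Bidirectional curve fits relative to DMSO, using reporter mRNA levels from RT-PCR plus capillary electrophoresis. Cells were HepG2 transiently carrying cis-regulated reporter constructs, harvested 24 h after dosing.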

The nature of test [2]: ATG_ISRE_CIS: Attagene CIS-FACTORIAL HepG2 Assay for human Interferon Regulatory Factor 1 (IRF1) binding to an Interferon-Stimulated Response Element (ISRE) (AID 2282948). Particulars: HepG2 ISRE cis-reporter (Attagene), mRNA transcription readout; actives raise or lower the signal. Put shortly:
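Endogenous transcription factor activity read as reporter transcript abundance via RT-PCR and capillary electrophoresis. HepG2 cells transiently transfected, 24 h chemical exposure. Gain or loss fitted against DMSO baseline.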

The nature of test [3]: ATG_M_32_CIS: Attagene CIS-FACTORIAL HepG2 Assay for M32 Transcription Factor (Internal Marker) (AID 2282949).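 Further: background control marker of the multiplexed CIS panel rather than a real target.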 Particulars: HepG2 Attagene cis-factorial M32 reporter, mRNA; actives raise or lower the signal. Put shortly: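 Using DMSO as baseline, bidirectional curve fits were applied to reporter mRNA signals. These came from transiently transfected HepG2 cells exposed for 24 h, with RNA analysed by RT-PCR, FAM primer extension, HpaI digestion and CE.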

In test [4] the target is Hypoxia-inducible factor 1-alpha (Homo sapiens) (UniProt Q16665). The experiment in a line: ATG_HIF1a_CIS: Attagene CIS-FACTORIAL HepG2 Assay for human Hypoxia Inducible Factor 1 (HIF1A) (AID 2282951). Particulars: HepG2 Attagene cis-factorial HIF1a reporter transcription; actives raise or lower the signal. Put shortly:
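After 24 h chemical exposure of reporter-transfected HepG2 cells, reporter cDNA was PCR-amplified, labelled by 6-FAM primer extension (2 min 95 C, 20 s 68 C, 10 min 72 C), HpaI-cut (2 h, 37 C) and analysed by CE.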

The target in test [5] is Hepatocyte nuclear factor 6 (Homo sapiens) (UniProt Q9UBC0). The test can be described thus: ATG_HNF6_CIS: Attagene CIS-FACTORIAL HepG2 Assay for human Hepatocyte Nuclear Factor 6 (HNF6) (AID 2282952). Particulars: HepG2 Attagene cis-factorial HNF6 reporter transcription; actives raise or lower the signal. Put shortly:
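Using cis-element reporters in HepG2 liver cells, the assay tracks endogenous factor-driven transcription 24 h post-dosing. Signal comes from 6-FAM-labelled, HpaI-digested RT-PCR fragments, with gain or loss scored against DMSO.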

The target in test [6] is Heat shock factor protein 1 (Homo sapiens) (UniProt Q00613). The test can be described thus: ATG_HSE_CIS: Attagene CIS-FACTORIAL HepG2 Assay for human Heat Shock Transcription Factor 1 (HSE) (AID 2282953). Particulars: HepG2 HSE cis-reporter, Attagene RNA transcription; actives raise or lower the signal. Put shortly: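 Using HepG2 with transfected cis-driven reporter constructs, compound effects on endogenous factor activity are scored as reporter mRNA change at 24 h. Detection: RT-PCR, HpaI digestion, capillary electrophoresis; bidirectional fitting to DMSO.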

Test [7] can be described thus: ATG_MRE_CIS: Attagene CIS-FACTORIAL HepG2 Assay for human Metal Responsive Element (MRE) (AID 2282954). Particulars: HepG2 MRE cis-reporter transcription, Attagene multiplex; actives raise or lower the signal. In outline:
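Multiplexed cis-reporter assay in human HepG2 liver cells, 24 h incubation with test chemical. Reporter transcripts measured by RT-PCR and capillary electrophoresis; values from bidirectional curve fitting versus DMSO.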

Test [8] can be described thus: ATG_PBREM_CIS: Attagene CIS-FACTORIAL HepG2 Assay for human Phenobarbital-responsive Enhancer Module (PBREM) (AID 2282955). Particulars: HepG2 PBREM cis-reporter, Attagene multiplexed transcription; actives raise or lower the signal. Put shortly:
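Measures endogenous factor action on a phenobarbital-responsive enhancer module. HepG2 transiently carrying cis reporters, 24 h treatment, mRNA read-out by RT-PCR plus capillary electrophoresis.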

In test [9] the target is Paired box protein Pax-6 (Homo sapiens) (UniProt P26367). The test can be described thus: ATG_Pax6_CIS: Attagene CIS-FACTORIAL HepG2 Assay for human Paired Box 6 (PAX6) (AID 2282956). Particulars: HepG2 CIS-FACTORIAL PAX6 reporter transcription, RNA readout; actives raise or lower the signal. Put shortly: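 Read-out is reporter transcript level, measured by RT-PCR with fluorescent primer extension and capillary electrophoresis after 24 h dosing of transfected HepG2 cells. Activity in either direction fitted relative to DMSO control.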

A short description of test [10]: ATG_PXRE_CIS: Attagene CIS-FACTORIAL HepG2 Assay for human Pregnane X Receptor Element (PXRE) (AID 2282957). Particulars: HepG2 Attagene CIS-FACTORIAL PXRE reporter, mRNA; actives raise or lower the signal. Put shortly:
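Using HepG2 transfected with multiple reporter transcription units, endogenous factor-driven transcription was scored as reporter mRNA after 24 h exposure.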

The nature of test [11]: ATG_RORE_CIS: Attagene CIS-FACTORIAL HepG2 Assay for human RAR-related Orphan Receptor Element (RORE) (AID 2282959). Particulars: HepG2 Attagene cis-factorial RORE reporter, mRNA; actives raise or lower the signal. In outline:
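A 24-hour exposure of transfected HepG2 hepatoma cells precedes RNA isolation and reporter RT-PCR. Labeled products are digested with HpaI and resolved by capillary electrophoresis, with gain or loss of signal scored relative to DMSO.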

The nature of test [12]: ATG_Sox_CIS: Attagene CIS-FACTORIAL HepG2 Assay for human SRY-box transcription factor (SOX) (AID 2282960). Particulars: HepG2 Attagene cis-factorial SOX reporter, mRNA; actives raise or lower the signal. In outline:
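HepG2, cis reporter units, 24 h exposure. Reporter mRNA: RT-PCR → FAM labelling → HpaI → CE fluorescence. Bidirectional fit vs DMSO.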

The target in test [13] is Transcription factor Sp1 (Homo sapiens) (UniProt P08047). The test can be described thus: ATG_Sp1_CIS: Attagene CIS-FACTORIAL HepG2 Assay for human Specificity Protein 1 (Sp1) (AID 2282961). Particulars: HepG2 Sp1 cis-reporter transcription, actives raise or lower the signal. In outline:
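Liver-derived HepG2 cells, cis-element reporter library, 24 h treatment; RNA isolated, cDNA amplified with reporter-specific primers, FAM-labeled fragments sized on capillary analyzer. DMSO baseline, bidirectional curve fit.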

Test [14] is described as follows: ATG_SREBP_CIS: Attagene CIS-FACTORIAL HepG2 Assay for human Sterol Regulatory Element Binding (SREBP) (AID 2282962). Particulars: HepG2 Attagene cis-factorial SREBP reporter, mRNA; actives raise or lower the signal. In outline:
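Endogenous SREBP activity read as cis-element-driven reporter transcript in transiently transfected HepG2, 24 h post-dosing; quantified via RT-PCR plus capillary electrophoresis of fluorescent fragments. Gain or loss of signal fitted relative to DMSO baseline.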

The target in test [15] is Signal transducer and activator of transcription 3 (Homo sapiens) (UniProt P40763). The experiment in a line: ATG_STAT3_CIS: Attagene CIS-FACTORIAL HepG2 Assay for human Signal Transducer and Activator of Transcription 3 (STAT3) (AID 2282963). Particulars: HepG2, Attagene cis-factorial STAT3 reporter transcription; actives raise or lower the signal. Put shortly: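 Cis-factorial format: endogenous transcription factors in HepG2 drive transfected reporter units. After 24 h treatment, reporter RNA was reverse-transcribed, amplified, FAM-labelled and HpaI-digested before CE analysis; activity scored in both directions against DMSO.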

Test [16] in a line: ATG_TA_CIS: Attagene CIS-FACTORIAL HepG2 Assay for human TA Basal Promoter (AID 2282964). Particulars: HepG2 Attagene CIS-factorial TA basal promoter reporter; actives raise or lower the signal. Put shortly:
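Transient MRTU transfection of HepG2 preceded 24 h compound exposure. Reporter mRNA levels were then read by RT-PCR with capillary electrophoresis, and this background-control endpoint was fitted bidirectionally to DMSO.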

For test [17], the target named is Bile acid receptor (Homo sapiens) (UniProt Q96RI1). The experiment in a line: ATG_IR1_CIS: Attagene CIS-FACTORIAL HepG2 Assay for human Nuclear Receptor Subfamily 1 Group H Member 4 (NR1H4), IR1 submotif (AID 2282946). Particulars: IR1 reporter transcription, actives raise or lower the signal. In outline:
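HepG2 cells transiently transfected with multiplexed cis-element reporter units read endogenous transcription factor activity. After 24 h compound exposure, reporter mRNA was quantified by RT-PCR, fluorescent labelling, HpaI digestion and capillary electrophoresis; bidirectional fitting versus DMSO baseline.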

Test [18] can be described thus: ATG_GRE_CIS: Attagene CIS-FACTORIAL HepG2 Assay for human Glucocorticoid Response Elements (GRE) (AID 2282947). Particulars: HepG2 GRE cis-reporter, Attagene multiplex mRNA; actives raise or lower the signal. Put shortly:
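Multiplexed cis-reporter mRNA induction, HepG2, 24 h post-dose. RT-PCR, FAM-labelled, HpaI-digested amplicons by CE. Bidirectional fit vs DMSO.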

Test [19] is described as follows: ATG_M_06_CIS: Attagene CIS-FACTORIAL HepG2 Assay for M06 Transcription Factor (Internal Marker) (AID 2282950). Particulars: HepG2 Attagene CIS-FACTORIAL M06 internal marker reporter; actives raise or lower the signal. Put shortly: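 One of many multiplexed endpoints: HepG2 reporter mRNA after 24 h dosing, detected by RT-PCR and capillary electrophoresis fluorescence; gain or loss of signal analysed against DMSO.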

Test [20] can be described thus: ATG_PPRE_CIS: Attagene CIS-FACTORIAL HepG2 Assay for human Peroxisome Proliferator-activated Response Element (PPRE) (AID 2282958). Particulars: HepG2 PPRE cis-element reporter, Attagene transcription factor profiling; actives raise or lower the signal. In outline: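 PPRE activity in HepG2: transient cis-reporter transfection, 24 h compound incubation, reporter mRNA by RT-PCR and CE fluorescence; gain/loss fitted against DMSO.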

Several values for one entry are separate records, joined by “and”; a condition that tells them apart may be missing. Equal values may be shown once. Some structures have more than one record in an assay (separate samples or runs), and their calls can disagree. Activity calls are given as the source filed them. How the source made its calls: active means hit-call score of the fitted dose curve at least 0.9, where 1 is the maximum; inactive means score below 0.9.

Chain of Hypoxia-inducible factor 1-alpha (Homo sapiens) (Q16665 whole entry, looked up): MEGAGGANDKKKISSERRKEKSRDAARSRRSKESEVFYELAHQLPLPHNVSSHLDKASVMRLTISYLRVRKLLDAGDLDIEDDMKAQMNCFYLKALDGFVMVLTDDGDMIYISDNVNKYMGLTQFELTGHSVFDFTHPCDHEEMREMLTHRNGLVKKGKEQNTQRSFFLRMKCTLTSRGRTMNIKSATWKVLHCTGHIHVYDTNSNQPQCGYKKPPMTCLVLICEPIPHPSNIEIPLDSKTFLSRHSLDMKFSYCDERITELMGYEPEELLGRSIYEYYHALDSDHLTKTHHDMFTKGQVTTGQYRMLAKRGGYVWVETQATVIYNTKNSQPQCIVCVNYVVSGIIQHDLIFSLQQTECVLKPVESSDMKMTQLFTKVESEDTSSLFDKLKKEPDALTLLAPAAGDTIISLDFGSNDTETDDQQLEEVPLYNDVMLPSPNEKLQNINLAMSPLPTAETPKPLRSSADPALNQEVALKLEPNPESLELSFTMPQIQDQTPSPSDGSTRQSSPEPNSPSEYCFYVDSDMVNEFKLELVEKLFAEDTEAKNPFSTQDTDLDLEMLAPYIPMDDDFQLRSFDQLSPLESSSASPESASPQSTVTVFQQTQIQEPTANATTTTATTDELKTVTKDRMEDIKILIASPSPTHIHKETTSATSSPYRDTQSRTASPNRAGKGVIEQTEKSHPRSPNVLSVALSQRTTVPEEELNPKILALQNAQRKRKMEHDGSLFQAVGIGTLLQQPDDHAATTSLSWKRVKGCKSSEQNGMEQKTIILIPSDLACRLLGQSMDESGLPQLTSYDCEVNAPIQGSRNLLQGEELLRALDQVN
Chain of Signal transducer and activator of transcription 3 (Homo sapiens) (P40763 whole entry, looked up): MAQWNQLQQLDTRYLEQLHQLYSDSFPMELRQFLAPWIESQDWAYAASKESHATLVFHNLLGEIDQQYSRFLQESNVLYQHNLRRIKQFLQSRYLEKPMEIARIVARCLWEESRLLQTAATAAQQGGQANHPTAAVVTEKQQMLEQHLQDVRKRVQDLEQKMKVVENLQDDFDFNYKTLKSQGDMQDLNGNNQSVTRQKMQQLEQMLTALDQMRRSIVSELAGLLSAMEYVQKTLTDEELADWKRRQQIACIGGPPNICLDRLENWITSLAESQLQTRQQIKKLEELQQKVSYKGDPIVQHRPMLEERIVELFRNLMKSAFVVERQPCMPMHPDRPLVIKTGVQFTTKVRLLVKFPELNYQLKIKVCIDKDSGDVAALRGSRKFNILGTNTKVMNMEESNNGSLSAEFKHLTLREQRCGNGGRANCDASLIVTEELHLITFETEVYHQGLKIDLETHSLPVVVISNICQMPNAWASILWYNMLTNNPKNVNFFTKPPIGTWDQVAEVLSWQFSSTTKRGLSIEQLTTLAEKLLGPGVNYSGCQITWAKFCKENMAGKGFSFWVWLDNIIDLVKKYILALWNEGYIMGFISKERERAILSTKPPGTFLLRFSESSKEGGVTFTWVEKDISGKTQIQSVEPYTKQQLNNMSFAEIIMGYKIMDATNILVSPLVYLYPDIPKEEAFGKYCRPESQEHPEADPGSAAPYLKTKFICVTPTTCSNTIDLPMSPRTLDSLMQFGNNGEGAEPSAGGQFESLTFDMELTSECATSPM
Chain of Paired box protein Pax-6 (Homo sapiens) (P26367 whole entry, looked up): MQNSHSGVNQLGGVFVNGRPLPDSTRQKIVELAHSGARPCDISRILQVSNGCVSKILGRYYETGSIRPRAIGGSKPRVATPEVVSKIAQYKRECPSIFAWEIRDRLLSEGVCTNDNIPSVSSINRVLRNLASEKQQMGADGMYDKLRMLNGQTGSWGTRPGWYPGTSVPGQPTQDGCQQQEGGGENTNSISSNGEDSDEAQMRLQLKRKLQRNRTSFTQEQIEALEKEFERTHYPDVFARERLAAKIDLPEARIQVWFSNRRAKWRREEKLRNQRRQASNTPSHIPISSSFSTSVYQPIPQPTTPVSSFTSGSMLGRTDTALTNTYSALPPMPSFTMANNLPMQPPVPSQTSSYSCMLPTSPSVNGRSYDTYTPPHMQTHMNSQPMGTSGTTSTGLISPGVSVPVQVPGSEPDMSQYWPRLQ
Chain of Hepatocyte nuclear factor 6 (Homo sapiens) (Q9UBC0 whole entry, looked up, the tested form may be a part): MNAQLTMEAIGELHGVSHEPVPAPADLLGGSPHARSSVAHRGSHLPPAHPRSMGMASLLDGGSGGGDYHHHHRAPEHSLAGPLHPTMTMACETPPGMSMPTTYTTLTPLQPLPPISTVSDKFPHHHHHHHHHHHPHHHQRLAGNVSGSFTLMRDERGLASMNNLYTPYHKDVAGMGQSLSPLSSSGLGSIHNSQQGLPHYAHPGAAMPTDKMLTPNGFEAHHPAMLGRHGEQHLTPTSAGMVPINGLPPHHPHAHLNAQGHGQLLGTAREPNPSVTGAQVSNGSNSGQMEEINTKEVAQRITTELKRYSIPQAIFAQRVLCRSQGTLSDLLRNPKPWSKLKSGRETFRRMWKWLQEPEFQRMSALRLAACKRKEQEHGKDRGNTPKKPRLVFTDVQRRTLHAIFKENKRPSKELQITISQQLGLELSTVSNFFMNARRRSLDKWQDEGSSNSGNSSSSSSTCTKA
Chain of Transcription factor Sp1 (Homo sapiens) (P08047 whole entry, looked up, the tested form may be a part): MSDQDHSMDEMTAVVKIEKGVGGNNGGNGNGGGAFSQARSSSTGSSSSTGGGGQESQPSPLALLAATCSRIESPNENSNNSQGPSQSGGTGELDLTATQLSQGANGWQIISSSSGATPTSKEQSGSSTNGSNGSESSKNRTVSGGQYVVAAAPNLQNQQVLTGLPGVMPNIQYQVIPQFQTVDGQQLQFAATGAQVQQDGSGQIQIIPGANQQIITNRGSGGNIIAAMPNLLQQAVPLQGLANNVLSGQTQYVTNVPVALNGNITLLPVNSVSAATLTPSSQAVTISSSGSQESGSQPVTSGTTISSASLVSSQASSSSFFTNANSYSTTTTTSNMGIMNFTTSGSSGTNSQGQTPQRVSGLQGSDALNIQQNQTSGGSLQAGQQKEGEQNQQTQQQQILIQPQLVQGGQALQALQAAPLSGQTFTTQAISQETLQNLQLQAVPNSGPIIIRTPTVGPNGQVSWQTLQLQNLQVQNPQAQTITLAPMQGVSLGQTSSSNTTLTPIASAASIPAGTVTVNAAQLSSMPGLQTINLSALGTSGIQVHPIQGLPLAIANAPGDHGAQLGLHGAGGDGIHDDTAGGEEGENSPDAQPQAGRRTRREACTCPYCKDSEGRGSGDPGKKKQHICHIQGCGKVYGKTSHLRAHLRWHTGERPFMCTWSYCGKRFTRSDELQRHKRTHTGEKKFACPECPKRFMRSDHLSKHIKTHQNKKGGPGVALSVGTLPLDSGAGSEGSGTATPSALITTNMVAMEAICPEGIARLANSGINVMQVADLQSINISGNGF
Chain of Heat shock factor protein 1 (Homo sapiens) (Q00613 whole entry, looked up): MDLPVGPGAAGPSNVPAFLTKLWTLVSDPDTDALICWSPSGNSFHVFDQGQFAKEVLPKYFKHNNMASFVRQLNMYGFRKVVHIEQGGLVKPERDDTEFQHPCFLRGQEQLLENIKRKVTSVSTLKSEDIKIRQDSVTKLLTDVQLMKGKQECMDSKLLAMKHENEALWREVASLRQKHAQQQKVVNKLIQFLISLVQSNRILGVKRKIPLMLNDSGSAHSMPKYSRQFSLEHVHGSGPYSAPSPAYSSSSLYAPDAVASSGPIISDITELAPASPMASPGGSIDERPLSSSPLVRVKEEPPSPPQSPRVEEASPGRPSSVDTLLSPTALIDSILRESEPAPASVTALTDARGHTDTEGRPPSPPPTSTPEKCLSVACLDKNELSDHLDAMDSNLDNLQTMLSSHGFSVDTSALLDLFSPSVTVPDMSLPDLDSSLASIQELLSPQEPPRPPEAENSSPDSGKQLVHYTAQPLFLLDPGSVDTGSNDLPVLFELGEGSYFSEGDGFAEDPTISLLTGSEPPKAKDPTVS
Chain of Bile acid receptor (Homo sapiens) (Q96RI1 whole entry, looked up): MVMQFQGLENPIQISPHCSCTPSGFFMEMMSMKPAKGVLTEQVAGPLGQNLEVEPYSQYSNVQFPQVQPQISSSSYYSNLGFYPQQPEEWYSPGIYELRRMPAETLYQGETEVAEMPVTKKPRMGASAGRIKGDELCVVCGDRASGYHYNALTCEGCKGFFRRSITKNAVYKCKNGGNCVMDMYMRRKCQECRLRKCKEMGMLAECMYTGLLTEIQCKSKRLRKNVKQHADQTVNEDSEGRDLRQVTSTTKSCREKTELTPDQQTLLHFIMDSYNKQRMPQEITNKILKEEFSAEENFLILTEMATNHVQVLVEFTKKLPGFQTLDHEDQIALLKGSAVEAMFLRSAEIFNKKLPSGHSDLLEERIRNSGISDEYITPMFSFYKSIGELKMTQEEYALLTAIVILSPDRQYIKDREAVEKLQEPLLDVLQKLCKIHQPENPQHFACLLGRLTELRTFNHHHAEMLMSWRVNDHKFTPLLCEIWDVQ

What is called AC50 is the midpoint of the concentration-response curve, whichever way the signal moves. Take `OCCC(F)(F)C(F)(F)C(F)(F)C(F)(F)C(F)(F)C(F)(F)C(F)(F)C(F)(F)F`: the AC50 is 59.2 µM (active) in test [1]; 150 µM (active) in [2]; 171 µM (active) in test [5]; 55.7 µM (active) and 234 µM (active) in test [6]; 47.3 µM (active) and 150 µM (active) in test [7]; 52.5 µM (active) and 222 µM (active) in test [8]. Moreover, the AC50 in test [9] was 43.3 µM (active) and 176 µM (active); in [10] it was 52.1 µM (active) and 98.7 µM (active); in [11] it was 25.7 µM (active); in test [12], 33.4 µM (active) and 150 µM (active); in test [13], 48.4 µM (active) and 150 µM (active); in test [14] it was 222 µM (active). The result in test [1], in test [2], in test [3], in test [4], in [5] and in [11] was inactive. In addition, the outcome in test [14], in [15] and in test [16] was inactive.
With `CCCCCCCCCCCCN1CCCC1=O`, the outcome in test [1], in test [17], in [18], in [2], in test [3] and in test [19] was inactive. Further, the outcome in test [4], in test [5], in [6], in test [7], in test [8] and in test [9] was inactive. In addition, the call in test [20], in test [11], in test [12], in test [13], in [14] and in test [15] was inactive. In addition, the result in [16] was inactive. The AC50 in test [10] is 4.43 µM (active).
`O=C(O)Cc1cc(I)c(Oc2cc(I)c(O)c(I)c2)c(I)c1`: the AC50 is 67 µM (active) in [1]; 17.2 µM (active) in test [18]; 108 µM (active) in test [3]; 40.5 µM (active) and 44.9 µM (active) in test [6]; 32.7 µM (active) and 54.7 µM (active) in [7]; 113 µM (active) and 17.5 µM (active) in [8]. Also, the AC50 in test [9] was 67 µM (active); in test [20], 4.68 µM (active) and 13.3 µM (active); in [11], 53.6 µM (active) and 10.8 µM (active); in test [12], 23.4 µM (active) and 18.1 µM (active); in test [13], 31.3 µM (active) and 17 µM (active); in test [14], 4.05 µM (active) and 5.53 µM (active). Besides, in test [16], the AC50 was 84.2 µM (active). Besides, the compound was classed as inactive in test [1], in test [18], in test [2], in test [3], in test [4] and in test [5]. Moreover, the outcome in test [9], in [10], in test [15] and in test [16] was inactive.
